# Measured values: PubChem BioAssay (Tox21)
# Inconclusive results are not listed. A number with no mark means an inactive call. Calls come from the whole dose curve; as a rule, active = well fitted activation curve with a large enough effect in the repeat runs; inconclusive = weak or mixed curves; inactive = flat fitted curve, though single readings scatter. Where a SMILES comes first, the peptide text is derived from it. [ ]: non-standard residue; d: D form. pGlu = O=C1CC[C@@H](C(=O)O)N1
# Assay: A CellTox Green Cytotoxicity Assay to monitor cytotoxicity in HepG2 cells - 40 hour (AID 1224879); note: nearly all actives have a fitted effect of over 40% in size
# Conditions: CellTox Green fluorescence; series mostly up to 76.8 µM; cytotoxicity increase: at the top concentration
# Source text: National Center for Advancing Translational Sciences [NCATS]
# NIH Chemical Genomics Center [NCGC]
# U.S. Environmental Protection Agency [EPA]
# National Institutes of Environmental Health Sciences [NIEHS]
# National Toxicology Program [NTP]
# Cell-based models are critical for drug discovery. Determining the natural cytotoxic effects resulting from test compounds is an essential research activity. A CellTox Green Cytotoxicity Assay to monitor cytotoxicity in real time of continues cell culture during 40 hours of the compound treatment was used to screen Tox21 10K library compounds in HepG2 cells. CellTox Green Cytotoxicity Assay is a nonlytic, homogeneous, biofluorescent method to measure cytotoxicity in cell culture after experimental manipulation. The assay system uses a proprietary asymmetric cyanine dye that is excluded from viable cells but preferentially stains the dead cell's DNA. […] Viable cells produce no appreciable increases in fluorescence. Therefore, the fluorescence signal produced by the binding interaction with dead cell DNA is proportional to cytotoxicity.
# The mixture of HepG2 cell suspension and reagents were dispensed at 600cells/6 ul/well in 1536-well tissue culture treated black solid bottom plates using a Multidrop dispenser. After the assay plates were incubated at a 37 C/5% CO2 incubator for 5 hours, 23 nL of compounds dissolved in DMSO, positive and negative controls was transferred to the assay plate by a pintool work station. The plates were incubated at 37 C for 40 hours. The fluorescence intensity were measured at 0h, 8h, 16h, 24h, 32h and 40h time points using ViewLux plate reader during compound treatment.
# % is set by controls: 0 for no effect and ±100 for the full control effect.
row,Structure (SMILES),cytotoxicity increase
1,O=C(O)CCSCCC(=O)O,2.23%
2,CCCCN1C=CN(C)C1,-22.4% [at 15.8 µM]
3,NC(=O)N1c2ccccc2CC(=O)c2ccccc21,-7.35% [at 35.3 µM]
4,CCCC(C)C(=O)OCC (stereo not given),-5.79%
5,COc1c(N2CCNC(C)C2)c(F)cc2c(=O)c(C(=O)O)cn(C3CC3)c12 (stereo not given),-7.22% [at 35.3 µM]
6,CC(C#N)(CCC(=O)O)N=NC(C)(C#N)CCC(=O)O (stereo not given),0.527%
7,C[C@H]1C[C@H]2[C@@H]3CCC4=CC(=O)C=C[C@]4(C)[C@H]3C(=O)C[C@]2(C)[C@@]1(O)C(=O)CO,-10.1% [at 35.3 µM]
8,CC1=NN(c2cccc(S(=O)(=O)O)c2)C(=O)C1,0.841%
9,C=CC(=O)OCCCl,21.8%
10,CCOc1ccc2nc(S(N)(=O)=O)sc2c1,-3.34% [at 35.3 µM]
11,Clc1cc(Cl)cc(Cl)c1,-5.26%
12,C[N+]1(C)CCCC(OC(=O)C(O)(c2ccccc2)c2ccccc2)C1 (stereo not given),-3.19% [at 35.3 µM]
13,CCCCCC(=O)OCCc1ccccc1,-0.4%
14,CC(C)CC(C)(N)C#N (stereo not given),-1.31%
15,CCCCCCCCN1CCCC1=O,-0.211%
16,C=CC(C)(CCC=C(C)C)OC(=O)CC (stereo not given),9.48%
17,COc1cc2c(cc1OC)-c1cc3ccc(OC)c(OC)c3c[n+]1CC2,10.2%
18,N[C@H](C(=O)O)[C@@H](O)c1ccc(O)c(O)c1,-6.95% [at 35.3 µM]
19,CCOC(=O)COC(=O)c1ccccc1C(=O)OCC,-10.4%
20,CCOC(=O)C1=NOC(c2ccccc2)(c2ccccc2)C1,-9.47%

row,Structure (SMILES),cytotoxicity increase
1,COCCOCC(OC)OC,5.64% [at 35.3 µM]
2,C[N+]1(C)[C@@H]2CC(OC(=O)[C@H](CO)c3ccccc3)C[C@H]1[C@@H]1O[C@@H]12 (stereo not given in full),-13.4% [at 35.3 µM]
3,CC(C)(C)C(=O)c1ccccc1,-7.42%
4,CC(=O)c1cnccn1,18%
5,CN1CCC(=C2c3ccccc3CCc3cccnc32)CC1,-0.839% [at 35.3 µM]
6,CCN(Cc1ccccc1)c1ccccc1,-1.18%
7,CC[C@H]1OC(=O)[C@H](C)[C@@H](O[C@H]2C[C@@](C)(OC)[C@@H](O)[C@H](C)O2)[C@H](C)[C@@H](O[C@@H]2O[C@H](C)C[C@H](N(C)C)[C@H]2O)[C@](C)(OC)C[C@@H](C)C(=O)[C@H](C)[C@@H](O)[C@]1(C)O,0.384%
8,O=C(O)c1cc(C(=O)O)cc(C(=O)O)c1,-2.94%
9,Cc1ccc(-c2ncc(Cl)cc2-c2ccc(S(C)(=O)=O)cc2)cn1,7.83% [at 35.3 µM]
10,COc1ccccc1OCC1CNC(=O)O1 (stereo not given),4.92% [at 35.3 µM]
11,CCN(C=O)CC,-0.445%
12,CC(C)C[C@@H](N)C(=O)O,0.791% [at 15.8 µM]
13,CCNC(=O)[C@@H]1CCCN1C(=O)[C@H](CCCN=C(N)N)NC(=O)[C@H](CC(C)C)NC(=O)CNC(=O)[C@H](Cc1ccc(O)cc1)NC(=O)[C@H](CO)NC(=O)[C@H](Cc1c[nH]c2ccccc12)NC(=O)[C@H](Cc1cnc[nH]1)NC(=O)[C@@H]1CCC(=O)N1 ([pGlu]HWSYGLRP-NHEt),-9.71% [at 35.3 µM]
14,CC(COc1ccccc1)NN (stereo not given),-12.6% [at 35.3 µM]
15,CCCCc1nc(Cl)c(CO)n1Cc1ccc(-c2ccccc2-c2nn[nH]n2)cc1,-10.4% [at 35.3 µM]
16,O=C1CCCCCCCCCCCCCCO1,19.5%
17,CCCCOCCOC(=O)CCCCCCCCC(=O)OCCOCCCC,5.15%
18,CCO[Si](OCC)(OCC)c1ccccc1,-14.2%
19,CC(=O)Nc1ccc(OCC(O)CNC(C)C)cc1 (stereo not given),-9.61% [at 35.3 µM]
20,CC1=NS(=O)(=O)c2cc(Cl)ccc2N1,-2.52% [at 35.3 µM]
